Reference: PubChem BioAssay (NCI)
This is part of a sample that, as a whole, favours compounds with a hit. Of some 83,000 tested, about 20% had one in any assay.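 The test compound was applied at a single concentration to cells in 96-well plates for 48 hours, and percent growth was recorded.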 A number with no mark means an inactive call. Calls of active or inactive are those of the source. How the source made its calls: active means growth percent below 10; inactive means the rest.

System: MDA-MB-231 breast
Assay: NCI-60 one-dose screen, 48 h (100 = growth as untreated, 0 = no growth, -100 = all killed)
Settings: 10 µM unless noted

SMILES	growth
C=C1C(=O)O[C@H]2[C@H]1CC/C(Cn1cc(-c3cc(C)c(C)cc3C)nn1)=C\CC[C@@]1(C)O[C@@H]21	-73.7% (active)
C=C1C(=O)O[C@H]2[C@H]1CC/C(CNC(=O)c1cc3cc(OC)ccc3[nH]1)=C\CC[C@@]1(C)O[C@@H]21	-55.5% (active)
C=CCC(=O)N[C@H](/C=C/C(=O)O)Cc1ccc(-c2cc(Cl)cc(Cl)c2)cc1	97.9%
NN1C(=O)CSC1=S	105%
CC(=O)C(C(C)=O)C(c1ccccc1)C(C(C)=O)C(C)=O	97.5%
COc1cc(NCCN(CC(C)C)CC(C)C)c2ncc(C)cc2c1	50.3%
COc1ccc2c(CCC(c3ccccc3)c3ccccc3)c3[n+](cc2c1OC)CCc1cc2c(cc1-3)OCO2	-28.7% (active)
O=C1CC(c2ccc3c(c2)OCO3)c2ncn(-c3ccc(Cl)cc3)c2N1 (stereo unspecified)	44.3%
Clc1nc(Cl)c2ncn(CC#CCn3cnc4c(Cl)nc(Cl)nc43)c2n1	-52.6% (active)
COc1ccc(C2CC(=O)c3c(O)c(OC)c(OC)c(OC)c3O2)c(O)c1 (stereo unspecified)	24.9%
C[N+](C)(CCOC(c1ccccc1)c1ccccc1)CC(=O)OCc1ccccc1	113%
Nc1c2c(c(O)c3c1=C(CO)C=N3)=NCCS2	2.38% (active)
Cc1cccc(NC(=O)[C@@H]2c3ccccc3C(=O)N(c3ccc(Cl)cc3)[C@H]2c2ccc(Cl)cc2)n1	32.1%
CC(N)C(Cc1ccccc1)c1ccc(Cl)cc1 (stereo unspecified)	61.1%
C=CCCCC(=O)CCC(=O)OCC1O[C@@H](O[C@@H]2C(O)[C@@H](OC(C)=O)C(C)O[C@H]2O[C@H](CC=C)CCCCC)C(O)[C@@H](OC(=O)/C(C)=C/C)[C@@H]1OC(=O)/C=C/c1ccccc1 (stereo partly specified)	4.48% (active)
COc1ccc2c(c1OC)C(=O)O[C@@H]2[C@H]1c2c(c(C#CC#Cc3ccc(F)c(F)c3)c3c(c2OC)OCO3)CCN1C	90.9%
